Screening data: PubChem, National Center for Advancing Translational Sciences (NCATS)
An excerpt weighted towards active compounds, which were near 18% of everything screened.
Six1-Eya2 blk = blocks human Six1 binding to Eya2. activity change, % (concentration not given with the values). AlphaScreen GST-Six1/His-Eya2 binding, biochemical; active compounds read low. Q15475+O00167. actives 0.56% (n = 360,000). AID 651725; in the data active = activity change below about -65%; inconclusive = mostly about -30% to -63%
Target sequence (O00167 whole entry, looked up): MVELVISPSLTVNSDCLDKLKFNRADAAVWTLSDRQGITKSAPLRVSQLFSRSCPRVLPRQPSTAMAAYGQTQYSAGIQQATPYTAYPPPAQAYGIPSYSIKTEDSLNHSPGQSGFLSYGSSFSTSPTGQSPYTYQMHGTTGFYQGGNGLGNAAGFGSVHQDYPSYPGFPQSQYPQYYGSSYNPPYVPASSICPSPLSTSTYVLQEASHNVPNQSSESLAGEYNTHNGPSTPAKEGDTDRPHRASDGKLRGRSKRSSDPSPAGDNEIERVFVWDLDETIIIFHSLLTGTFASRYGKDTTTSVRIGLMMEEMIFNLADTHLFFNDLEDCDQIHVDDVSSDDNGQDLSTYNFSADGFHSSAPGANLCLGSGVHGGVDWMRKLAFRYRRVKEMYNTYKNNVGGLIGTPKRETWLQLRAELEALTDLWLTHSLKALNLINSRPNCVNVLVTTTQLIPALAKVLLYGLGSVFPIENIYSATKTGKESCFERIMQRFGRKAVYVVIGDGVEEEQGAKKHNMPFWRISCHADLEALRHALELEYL
Target sequence (Q15475 whole entry, looked up): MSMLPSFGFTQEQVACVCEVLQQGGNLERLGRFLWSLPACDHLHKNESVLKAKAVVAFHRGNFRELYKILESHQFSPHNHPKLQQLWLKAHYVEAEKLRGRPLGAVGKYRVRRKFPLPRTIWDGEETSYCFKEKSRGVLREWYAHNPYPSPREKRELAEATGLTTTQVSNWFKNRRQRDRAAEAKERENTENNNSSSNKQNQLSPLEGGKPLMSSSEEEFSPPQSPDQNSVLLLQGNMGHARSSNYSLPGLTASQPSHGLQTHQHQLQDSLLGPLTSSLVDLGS
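GST-Six1 + His-Eya2 (5X stock: 250/500 nM); Tris pH 8.0, 300 mM NaCl, 0.05% BSA, 0.02% Tween 20; GSH donor/Ni acceptor beads; 1 h 37 °C dark; AlphaScreen readout.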
IL-1B inflam inh = inflammasome signaling inhibition, IL-1 beta readout; THP-1 LPS/ATP IL-1B secretion, AlphaLISA, 16 h; active compounds read low; activity change, % at 57.5 µM; actives 4.7% (n = 360,000); in the data active = activity change below about -50%; inconclusive = mostly about -30% to -49%
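Secreted IL-1B measured by AlphaLISA bead assay after 16 h compound exposure of THP-1 cells; compounds (final up to 57.5 uM) added 1 h before LPS (250 ng/mL) and ATP (1.25 mM) stimulation; lower signal means less secretion.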
DT40 TDP1 no CPT = qHTS for Inhibitors of human tyrosyl-DNA phosphodiesterase 1 (TDP1): qHTS in cells in absence of CPT; Potency, µM (highest dose often 46.2 µM), without a hit: at the top dose activity change, negative = growth inhibition, most hits filed as inhibitors; DT40 Tdp1-/- hTDP1 cells, no CPT, ATP luminescence, 48 h; actives 15% (n = 420,000); AID 686978, 2013; also: potency is read from the fitted curve at half-maximal effect; nearly all actives have a fitted effect of over 55% in size
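Compound effects on proliferation are scored in DT40 Tdp1-/-;hTDP1 cells in the absence of CPT. ATP levels (CellTiter-Glo luminescence) are recorded after a ≥48 hr, 37 °C incubation.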
TDP1 block = TDP1 (human) enzyme inhibition; Q9NUW8; recombinant TDP1, AlphaScreen DNA substrate cleavage; Potency, µM (top dose mostly 130 µM), for inactives: at the top dose activity change, negative = inhibition, actives largely listed as inhibitors; actives 0.28% (n = 350,000); also: potency is read from the fitted curve at half-maximal effect; nearly all actives have a fitted effect of over 40% in size
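Compounds were preincubated with Tdp1 (1 nM final) for 15 min at room temperature before substrate (15 nM final) started a 5 min reaction; beads (10 ug/ml final) were then added for 10 min before AlphaScreen detection.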
TDP1 cell CPT = growth inhibition of DT40 Tdp1-/-;hTDP1 cells with camptothecin (screen for TDP1 inhibitors). chicken DT40 Tdp1-/-;hTDP1 cells + 20 nM CPT, ATP luminescence, 48 h. Potency, µM (titrated, usually from 46.2 µM), without a hit: at the top dose activity change, negative = growth inhibition, actives largely listed as inhibitors. actives 12% (n = 420,000); also: potency is read from the fitted curve at half-maximal effect; nearly all actives have a fitted effect of over 55% in size
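Cell growth measured by CellTiter-Glo luminescence after a minimum 48 h, 37 C compound exposure with 20 nM CPT in Tdp1-knockout DT40 cells stably expressing hTDP1, seeded 400/well; qHTS titration format.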
CtBP-E1A inh = inhibitors of CtBP/E1A interaction. AlphaScreen GST-E1A/His-CtBP binding, 1536-well; active compounds read low. activity change, % (test concentration not listed). actives 0.49% (n = 340,000); in the data active = activity change below about -65%; inconclusive = mostly about -30% to -63%
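AlphaScreen with 125 nM GST-E1A and 125 nM His-CtBP (5X stocks) in Tris pH 8.0, 300 mM NaCl, BSA, Tween 20, TCEP. Compounds preincubated 2 h at 37 deg C, then glutathione donor/nickel acceptor beads added for 1 h at 37 deg C in dark.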
* hit, by the source's call; ? = inconclusive; / = not tested or not shown; [ ] = dose if it differs, or a comment. Unless noted, calls follow the shape of the dose curve; as a rule, active = well fitted curve in the direction sought with a large enough effect; inconclusive = small, poorly fitted or top-dose-only effect, or another doubt; inactive = no such curve, though single readings can be large; an effect the other way counts as inactive or inconclusive. % is scaled to controls: 0 for no effect and ±100 for the full control effect.

SMILES	Six1-Eya2 blk	IL-1B inflam inh	DT40 TDP1 no CPT	TDP1 block	TDP1 cell CPT	CtBP-E1A inh
CCOC(=O)C(C)/C(C)=N/NC(N)=S (centres undefined)	-3	-60*	?	1%	18µM*	-3
COc1ccc(CNC(=O)Cn2c(=O)nc(-c3ccccc3F)c3cc(Cl)ccc32)cc1OC	/	/	0%	4%	-9%	/
COCCNC(=O)CCCn1c(SCc2ccccc2Cl)nc2c(sc3ccccc32)c1=O	/	/	9.2µM*	6%	?	/
COc1ccc(N2CCN(CCCNC(=O)c3cc(Nc4ccc(OC)cc4OC)nc4ccccc34)CC2)cc1	/	/	21µM*	11%	23µM*	/
CC(=O)N(Cc1ccccc1)c1ccccc1C(=O)O	4	6	-11%	/	3%	7
Cc1ccc(OCC(=O)Nc2cc(NC(=O)COc3ccc(C)cc3)cc(C(=O)O)c2)cc1	-6	32	5%	6%	-2%	0
CCCC(=O)Nc1sc(Cc2ccccc2)c(C)c1C(N)=O	-9	?	23µM*	1%	?	-8
O=C(N/N=C/C(Cl)=C/c1ccccc1)c1ccc2c(c1)OCO2	-6	-16	21µM*	/	?	/
CCn1c(C)nc2cc(-c3nc4n(n3)Cc3ccccc3-4)ccc21	12	?	7.3µM*	7%	6.5µM*	0
Cc1ccc(NC(=O)CN2C(=O)N/C(=C/c3cc(C)n(-c4ccc(C(=O)O)cc4)c3C)C2=O)cc1	-17	13	18%	/	19%	-7
CCc1ccccc1N1CC(C(=O)Nc2cc(C)on2)CC1=O (centres undefined)	0	12	-1%	/	-1%	1
Cc1ccc(N2CC(C(=O)N3CCc4ccccc4C3)CC2=O)cc1 (centres undefined)	5	-2	-24%	2%	-19%	8
Cc1ncc2c(n1)-c1cc(F)ccc1SC2	0	-4	1%	/	-5%	7
CC(=O)c1cccc(NC(=O)CSc2nc(N3CCOCC3)nc(N3CCOCC3)n2)c1	29	0	-23%	3%	?	14
CCCOc1cccc(C(=O)Nc2cccc(-c3nc4ncccc4o3)c2C)c1	/	/	/	8%	/	/
Cc1cc(N2CCN(Cc3nc(-c4ccc(F)cc4)oc3C)CC2)cc(C)n1	-2	-6	?	/	?	/
Cn1c(SCCCC(=O)c2ccc(F)cc2)nnc1-c1ccncc1	7	22	?	8%	?	4
COc1ccc(S(=O)(=O)N(C)C[C@H]2Oc3cc(Br)ccc3S(=O)(=O)N([C@H](C)CO)C[C@H]2C)cc1	16	23	21µM*	/	?	2
Cc1cnc(SCc2ccccn2)nc1C1CCCN(C(=O)c2noc3c2CCCC3)C1 (centres undefined)	/	/	15µM*	/	10µM*	/
CCOC(=O)C1=C(c2cccc(Oc3ccccc3)c2)NC(=S)NC1C (centres undefined)	-21	-19	23µM*	7%	?	-9
Nc1ccc(SC(F)(F)F)cc1C(=O)c1ccccc1	14	-103*	?	3%	?	2
CC1=C(C(=O)Nc2ccc(C)cc2Cl)C2(CCCCC2)OC1=O	/	/	16µM*	3%	?	/
O=C(O)/C=C\C(=O)Nc1ccccc1C(=O)NC1CCCCC1	-2	-15	-4%	12%	-4%	0
C=C1C(=O)OC2C=C(CO)C3OC3C3OC3(C)CC(OC(=O)/C(=C/C)COC(C)=O)C12 (centres undefined)	4	-101*	1.8µM*	/	1.3µM*	-13
c1cc2[nH]snc2c2nc(C3CC3)nc12	-29	-86*	13µM*	2%	18µM*	-29
SMILES	Six1-Eya2 blk	IL-1B inflam inh	DT40 TDP1 no CPT	TDP1 block	TDP1 cell CPT	CtBP-E1A inh
CS(=O)(=O)N1CCc2cc(S(=O)(=O)Nc3ccc4c(c3)OCCO4)ccc21	-3	-22	8.2µM*	-3%	12µM*	1
O=C(Nc1cccc(S(=O)(=O)Nc2ccc(Cl)cc2)c1)c1ccccn1	4	16	?	0%	?	-24
Cc1cccc(CSc2nncc(=O)[nH]2)c1	19	0	0%	5%	-10%	3
CN(C)S(=O)(=O)Oc1cccc(C(=O)Nc2cccc(Cl)c2)c1	4	-56*	18µM*	-2%	15µM*	7
CCCc1cnc2c(c1SCC(=O)Nc1cccc(C)c1C)c(=O)n(C)c(=O)n2C	/	/	0%	5%	2%	/
O=C(C[n+]1cc(-c2ccccc2)n2c1CCCCC2)c1ccc(Cl)cc1	0	-76*	16µM*	0%	21µM*	3
CCNC(=O)C1CCN(c2nc3ccccc3nc2C(F)(F)F)CC1	/	/	?	3%	?	/
